This passage reports minimum viability results from PubChem BioAssay AID2244 (Southern Research Specialized Biocontainment Screening …, 2010).

Results with a measured potency or affinity are listed apart. Unmarked numbers belong to inactive results.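 How the source made its calls: active means viability below 70% at one or more tested concentrations; inactive means viability above 70% at every concentration.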

The test is described as follows: Vero E6 cell cytotoxicity, SAR follow-up, cytotoxicity control for West Nile virus antiviral project, synthesized analogs (AID 2244). Conditions: CellTiter-Glo luminescence, 72 h, active compounds read low; at 40 µM unless noted. In general terms: In ATP-based viability assays light output follows the ATP content of the culture.
As for `COc1ccc(NC(=O)CSc2nc3ccccc3c(=O)n2-c2ccc(F)cc2)cc1`, the minimum viability was 70.1%.

As for `O=c1c2c(F)cccc2nc2n1CCC2`, the minimum viability is 80.3% [at 2.5 µM].

Turning to `Cc1ccc2nc3n(c(=O)c2c1)CCC3`, the minimum viability is 76.4% [at 0.078 µM].

For `COc1cccc(-n2c(SCC(=O)Nc3ccc4c(c3)CCC4)nc3ccccc3c2=O)c1`, the minimum viability was 74.6%.

Turning to `c1ccc2c(c1)CN1CCCC1=N2`, the minimum viability was 89.1% [at 20 µM].

Take `O=c1c2cccc(Cl)c2nc2n1CCC2`: the minimum viability was 79.7% [at 5 µM].

Take `COc1ccccc1NC(=O)CSc1nc2ccccc2c(=O)n1-c1ccc(F)cc1`: the minimum viability is 78.4%.

As for `COc1ccc(-c2csc(N(C)C(=O)c3ccccc3Cl)n2)cc1`, the minimum viability was 78.5%.

As to `O=C(CSc1nc2ccccc2c(=O)n1-c1ccc(F)cc1F)Nc1ccc(N2CCOCC2)cc1`, the minimum viability is 70.7%.

As to `CC1(O)c2cc(Br)ccc2N=C2CCCN21` (stereo not given), the minimum viability is 74.6% [at 0.156 µM].

As for `Cc1cccc2nc3n(c(=O)c12)CCC3`, the minimum viability is 78.3% [at 0.625 µM].

As for `CC(=O)Nc1ccc2nc3n(c(=O)c2c1)CCC3`, the minimum viability is 79.7% [at 0.625 µM].

`Cc1cccc2c(=O)n3c(nc12)CCC3`: the minimum viability is 75.1% [at 0.078 µM].

Regarding `CCOC(=O)C1(Cc2ccccc2C(F)(F)F)CCN(C2CCN(C(C)=O)CC2)CC1`, the minimum viability was 87% [at 80 µM].

In the case of `Nc1ccc2nc3n(c(=O)c2c1)CCC3`, the minimum viability is 76.6%.

On to `O=c1c2cc(I)ccc2nc2n1CCC2`, for which the minimum viability is 72.6%.

With `COc1ccc(-c2csc(N(CCCBr)C(=O)c3ccccc3Cl)n2)cc1`, the minimum viability is 70.2%.

Regarding `O=c1c2cc([N+](=O)[O-])ccc2nc2n1CCC2`, the minimum viability was 78.7%.

Take `CC1CC(C)CN(C(=O)CSc2nc3ccccc3c(=O)n2-c2ccc(F)cc2)C1` (stereo not given): the minimum viability was 74.6%.

`O=[N+]([O-])c1ccc2c(c1)C(O)N1CCCC1=N2` (stereo not given): the minimum viability was 76.7% [at 0.078 µM].
